# Source: PubChem BioAssay (several laboratories)
# Hits are enriched below; roughly 1.3% of the tested compounds scored in any of these assays.
# Phagocytosis inh = inhibitors of macrophage phagocytosis | J774A.1 macrophage IgG-bead phagocytosis, imaging | actives 0.07% (n = 110,000) | inhibition, % at 5 µM;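 active means inhibition above the mean of the plate negative controls plus 5 SD, cut at about 13% in these data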;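 further: phagocytic index as fraction of beads internalized from green versus red external bead signal; plate controls were DMSO negative control for no effect and cytochalasin-D positive control for full effect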
# GALR2 antag = blocks the human galanin receptor 2; O43603; GALR2-expressing cells, antagonist mode; inhibition, % at 4 µM; actives 0.39% (n = 140,000); in the data active means inhibition above about 27%;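 further: cells stimulated with galanin 1-16 at roughly its EC80; 0% = agonist challenge control and 100% = basal control without agonist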
# Target sequence (O43603 whole entry, looked up): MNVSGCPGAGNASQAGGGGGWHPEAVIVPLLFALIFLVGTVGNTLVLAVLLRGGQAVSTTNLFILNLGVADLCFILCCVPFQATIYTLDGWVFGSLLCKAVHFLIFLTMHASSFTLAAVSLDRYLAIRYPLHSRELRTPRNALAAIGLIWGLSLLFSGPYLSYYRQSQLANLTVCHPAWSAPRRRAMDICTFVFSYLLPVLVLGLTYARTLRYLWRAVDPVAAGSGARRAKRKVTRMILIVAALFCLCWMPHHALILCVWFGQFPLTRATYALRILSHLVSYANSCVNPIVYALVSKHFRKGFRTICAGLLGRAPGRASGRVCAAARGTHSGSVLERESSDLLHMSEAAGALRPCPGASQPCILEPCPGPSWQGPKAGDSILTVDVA
# S1P2 blocker = blocks the human S1P2 receptor; O95136; cell-based S1P2 antagonist assay, inhibition at 5 uM; inhibition, % at 5 µM; actives 0.21% (n = 97,000); AID 736; in the data active means inhibition above about 45%;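 further: CRE beta-lactamase reporter cells expressing human S1P2 stimulated with S1P; 0% = agonist at EC80 alone and 100% = agonist plus reference antagonist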
# S1P2 agonist = activates the human S1P2 receptor. actives 0.46% (n = 97,000). activation, % at 4.5 µM. S1P2-expressing cell line, agonist reporter read-out. O95136; in the data active means activation above about 16%;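 further: 0% = vehicle low control and 100% = maximal reference agonist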
# GALR2 ag = activates the human galanin receptor 2 | GALR2-expressing cells, agonist activation read-out | activation, % (no concentration beside the values) | actives 0.48% (n = 140,000); in the data active means activation above about 5%, passing the limit was not always enough;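 further: 0% = vehicle buffer wells and 100% = reference agonist at full effect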
# * hit, by the source's call; . = not tested or not shown; [ ] = another dose, or the depositor's remark.
SMILES,Phagocytosis inh,GALR2 antag,S1P2 blocker,S1P2 agonist,GALR2 ag
C=CCn1c(O)c(N=NC(=O)CNC(=O)c2ccco2)c2ccccc21,.,0,.,.,1
CCOC(=O)C1=C(O)/C(=C/c2cc(OC)c(OC)c(OC)c2)SC1=Nc1ccc(OC)cc1,.,-11,-20,37*,-2
O=C(Nc1ccc(S(=O)(=O)N2CCCCC2)cc1)c1ccc(CN2CCc3ccccc3C2)cc1,.,19,52*,-4,-1
Cc1cc(C)n2nc(SCc3cc(=O)n4ccccc4n3)nc2n1,.,-10,-49,20*,-1
CCn1c(N)c(C(=O)NCC2CCCO2)sc1=S (stereo not given),0,10,1,-3,-3
CCOC(=O)c1cnc(-n2nc(C)cc2C)nc1NC1CCCCC1,2,0,91*,-11,0
COc1cc2c(cc1OC)C(c1ccc(-c3ccc(Cl)c(Cl)c3)o1)=NCC2,-1,-1,-35,19*,2
Clc1ccc(-c2ccc(/C=N/Nc3cc(N4CCOCC4)nc(N4CCOCC4)n3)o2)cc1,.,-10,-69,54*,30*
CCN(CC)c1ncnc2c1ncn2Cc1c(Cl)cccc1Cl,.,-2,-75,19*,1
O=C1[C@@H]2Cc3c([nH]c4ccccc34)[C@@H](c3ccccc3)N2C(=O)[C@@H]2Cc3c([nH]c4ccccc34)[C@@H](c3ccccc3)N12,.,14,.,.,-1
CC1CCN(C(=O)CN(c2ccc(Cl)c(C(F)(F)F)c2)S(C)(=O)=O)CC1,155*,-11,-1,-2,-1
Cc1ccc(OCc2nnc(SCC(=O)NCc3ccco3)n2C)cc1,.,-4,-11,-4,-1
CCOC(=O)c1c(C)n(C)c2cc(-c3ccc(C)cc3)c(O)cc12,-6,-9,.,.,5.3*
COc1ccc(C(=O)N[C@H](C(=O)OCc2cc(=O)oc3cc(C)ccc23)C(C)C)cc1,-3,-6,.,.,-1
O=C(Nc1ccc(-c2nc3ccc(NC(=O)c4cccs4)cc3[nH]2)cc1)c1cccs1,-1,28*,1,-4,4
Cc1cc(C(=O)CSc2nnnn2C)c(C)n1-c1ccc2c(c1)OCCO2,0,-8,9,-4,0
CCOc1cc(CNc2ccc(CNc3ncn[nH]3)cc2)ccc1OCc1ccccc1,-4,-4,.,.,-1
Cc1cc(-n2c(C)cc(C(=O)CSc3ncnc4ccccc34)c2C)no1,1,21,60*,-5,-2
COCCN1C(=O)N[C@@H](c2ccccc2)C(C(C)=O)=C1C,.,-9,.,.,0
CCCCC1NC(=S)N(C2CCCCC2)C1=O (stereo not given),-3,1,.,.,7.1*
CCc1cc(=O)oc2cc(OCC(=O)O)c(Cl)cc12,2,-6,-7,21*,-1
CCOC(=O)Cn1c(=NC(=O)c2ccc([N+](=O)[O-])s2)sc2ccccc21,-10,5,.,.,1
Cc1ccc(OCCNC(=O)c2ccco2)cc1C,-1,2,18,50*,-2
COc1ccc(C2=NCCn3cccc32)c(OC)c1,-3,-5,.,.,0
Cc1ccc(S(=O)(=O)c2c(N)n(/N=C/c3ccco3)c3nc4ccccc4nc23)cc1,0,-10,-9,-5,-1
SMILES,Phagocytosis inh,GALR2 antag,S1P2 blocker,S1P2 agonist,GALR2 ag
N#CC(c1ccc(Cl)cc1)c1ccc2c(C(F)(F)F)cc(C(F)(F)F)nc2n1 (stereo not given),-1,-10,69*,-5,0
CCOC(=O)C1(C)NC(c2ccco2)C2C(=O)N(c3ccc(C)cc3)C(=O)C21 (stereo not given),.,2,1,-9,-2
Cc1c(C(=O)Nc2ccc3c(c2)OCCO3)sc2nc(-c3ccccc3)cn12,.,9,32,-4,1
CCOC(=O)N1CCC(NC(=O)C(NC(=O)C2CCC(C)CC2)C(C)CC)CC1 (stereo not given),2,8,5,-3,-2
C=CCn1c(SCC(=O)NC(=O)NCc2ccco2)nc2sc(C)c(C)c2c1=O,-1,-8,-25,-1,6.2*
C=CCNC(=O)c1onc(CSc2ccc(F)cc2)c1C(=O)NCCOC,1,-1,-6,-7,-1
CCCCC(CC)Cn1c2nc3ccccc3nc2c2c(=N)oc(C)nc21 (stereo not given),-5,3,-211,0,-1
CCn1c2ccccc2c2nc3cc(OC)c(OC)cc3nc21,-1,-5,-37,23*,1
COc1ccc(/C(N)=N/OC(=O)C2CCC(=O)N2S(=O)(=O)c2ccc(C)cc2)cc1OC (stereo not given),1,13,.,.,-1
Cn1nnnc1SCC(=O)NC(=O)Cc1ccccc1,-1,-8,13,-2,-1
CC(=O)Oc1cc2oc(=O)cc(C)c2cc1OC(C)=O,-4,-2,-17,0,6.0*
COc1cc2c(cc1NC(=O)CSc1nc3ccc(C)cc3[nH]1)oc1ccccc12,-4,6,.,.,-3
Cc1ccc(SCC(=O)Nc2ccc(N3CCN(C)CC3)c(F)c2)cc1,-2,-13,9,-5,7.8*
